Screen size: about 2,100 compounds; about 650 (31%) were called active. Not shown: some 16% with an inconclusive outcome. The list shows a part of the results. Values without a mark were called inactive. Calls follow the shape of the dose curve; as a rule, active = well fitted inhibition curve with a large enough effect; inconclusive = small, poorly fitted or top-dose-only effect; inactive = flat fitted curve, though single readings scatter.
Potency is read from the fitted curve at half-maximal effect.

A short description of the assay: qHTS for inhibitors of Vif-A3G interactions: Cherry picks. Also: nearly all actives have a fitted effect of over 80% in size. As to activity, negative = fluorescence increase: % of control where 0% means no effect. The following applies: HeLa A3G-eYFP + Vif (tagged APOBEC3G with the HIV-1 protein that degrades it), 24 h; Potency: eYFP fluorescence increase; series mostly up to 36.9 µM; activity, negative = fluorescence increase: at the top concentration. The source says: The recent discovery and characterization of host restriction factors, which provide a potent defense to invading retroviruses, has provided new targets for antiviral drug development. APOBEC3G (A3G) and APOBEC3F (A3F) are potent cytidine deaminases that block HIV-1 replication; HIV-1 expresses the Vif protein, which counteracts A3G and A3F by binding to them and inducing their proteasomal degradation. The Vif-A3G and Vif-A3F interactions provide two potential targets for development of small molecules which can interfere with the ability of Vif to degrade A3G or A3F. […] To identify inhibitors that can interfere with Vif mediated degradation of A3G and A3F, we have developed Hela cell lines that stably express A3G or A3F tagged with eYFP at the C-terminal end (A3G-eYFP or A3F-eYFP, respectively) and Vif. In the absence of an inhibitor, Vif induces degradation of A3G-eYFP and A3F-eYFP, and the cells are not fluorescent. In the presence of an inhibitor, it is expected that Vif will be unable to degrade A3G-eYFP and/or A3F-eYFP, resulting in an increase in yellow fluorescence. In this assay, Vif A3G was screened against the cherry picks ordered from the MLSMR. NIH Chemical Genomics Center [NCGC] NIH Molecular Libraries Probe Centers Network [MLPCN] MLPCN Grant: MH093245 Assay Submitter (PI): Vinay Pathak, National Cancer Institute
A3G-Vif cells were harvested from T225 flask and resuspended in phenol free OPTI-MEM medium with 5% FBS. Then 5 uL of 140,000 cells/mL resuspended cells was dispensed into each well of low base Aurora COC 1,536-well plates (black walled, clear bottom) using a Multidrop Combi dispenser. After overnight culture at 37 deg C with 5% CO2, a total of 23 nL of compounds at 5 selected concentrations from the NPC or positive control (2 mM stock of MG132) in DMSO was transferred to each well of the assay plate using a pintool (Kalypsys, San Diego, CA), and the plates were further incubated at 37 deg C with 5% CO2 for 24 hours. After that, the plates were measured on Acumen Explorer (TTP Lab Tech). The fluorescence was detected by 488 nm/Ex and […].
(Quantitative high-throughput screening tests each substance at several concentrations.)
Turning to `CC1=CC(C)(C)NC(=S)N1c1ccc2ccccc2c1`, the “activity, negative = fluorescence increase” value is -1.3%.
For the molecule `CN(C)c1ccc(/C=C/C(=O)c2c(O)c3ccccc3oc2=O)cc1`, the Potency is 1.46 µM (active).
With `Cc1ccc(Cc2c(C3CCCCC3)nc3ccc(C)cn23)cc1`, the “activity, negative = fluorescence increase” value was 2.87%.
The same measure, in the same setting: for `COc1cc(C(=O)N2CC(=O)Nc3ccccc32)cc(OC)c1OC` the value was -5.08%.
As to `O=C(NCc1ccccc1C(F)(F)F)c1cccc2c1C(=O)c1ccc(N3CCC(N4CCCCC4)CC3)cc1S2(=O)=O`, the Potency is 20.6 µM (active).
For `CC(C)(C)C(=O)/C(=C/c1ccc(Cl)cc1)n1cncn1`, the “activity, negative = fluorescence increase” value is 1.11%.
For `Cc1ccc2c(CC(=O)NCc3ccco3)coc2c1C`, the “activity, negative = fluorescence increase” value is -4.36%.
With `C=CCOc1c(Cl)cc(C(=S)N2CCCC2)cc1OCC`, the “activity, negative = fluorescence increase” value is -12.3%.
With `Clc1ccc(/C=N/NC2=Nc3cccc4cccc2c34)cc1`, the Potency was 18.4 µM (active).
`Cc1ccc2nc(/C(C#N)=C/c3ccc(-c4ccc(C(=O)OC(C)C)cc4)o3)[nH]c2c1`: the Potency is 6.51 µM (active).
Consider `Cc1ccc(NC(=O)CSc2ccccc2NC(=O)c2cccc(Cl)c2)cc1Cl`, for which the “activity, negative = fluorescence increase” value was 2.74% [at 46.1 µM].
Turning to `CCN(CC)CCCNc1ccc2ncn3c4ccc(O)cc4c(=O)c1c23`, the Potency is 18.4 µM (active).
Turning to `CN(C)c1ccc(Nc2nc3ccccc3n3nnnc23)cc1`, the “activity, negative = fluorescence increase” value is -25.5% [at 46.1 µM].
With `CC(CC(=O)Nc1ccc2c(c1)c(=O)n(C)n2-c1ccccc1F)c1ccccc1` (stereo not given), the “activity, negative = fluorescence increase” value is -10.3%.
As to `CN(C)c1ccc(/C=C/c2ccnc3ccc(I)cc23)cc1`, the Potency was 5.17 µM (active).
With `COc1ccc(/C=N/NC(=O)c2ccccc2Cl)cc1CSc1nc2ccccc2s1`, the “activity, negative = fluorescence increase” value was -9.1%.
In the case of `O=C(Cn1ncc(Cl)c(Cl)c1=O)Nc1ccc2c(c1)OCO2`, the “activity, negative = fluorescence increase” value was -1.73%.
For the molecule `Oc1cccc(Nc2nc(O)c(/C=C3\C=Nc4ccccc43)s2)c1`, the Potency is 23.1 µM (active).
Regarding `O=C(NCc1ccccc1)C(=O)NCC1COc2ccccc2O1` (stereo not given), the “activity, negative = fluorescence increase” value is -0.45%.
Take `COc1cc(Nc2nc3ccccc3n3nnnc23)cc(OC)c1OC`: the Potency was 20.6 µM (active).
For `N#Cc1cccc(NC(=O)CSc2ccc3c4c(cccc24)C(=O)c2ccccc2-3)c1`, the Potency was 6.51 µM (active).
For the molecule `CN1/C(=C\C=C(C#N)C#N)C(C)(C)c2ccccc21`, the Potency was 20.6 µM (active).
Turning to `NC(=S)N/N=C/c1cccc(O)c1O`, the “activity, negative = fluorescence increase” value was -2.38% [at 46.1 µM].
Turning to `COc1cccc(/C=N/NC(=O)c2[nH]nc3c2CCc2ccccc2-3)c1`, the “activity, negative = fluorescence increase” value is -3.68%.
With `CCCN1C(=O)/C(=C/C=C2\N(CC)c3ccccc3C2(C)C)SC1=S`, the Potency is 3.96 µM (active).
As for `CNCC(O)Cn1c2c(c3ccccc31)CCCC2` (stereo not given), the “activity, negative = fluorescence increase” value was -0.603%.
As for `c1ccc2c(CCc3c[nH]c4ccccc34)ccnc2c1`, the Potency is 23.1 µM (active).
In the case of `Nc1ccc(/C=C/c2cc(Cl)nc3ccccc23)cc1`, the Potency is 20.6 µM (active).
With `CC(C)CN(CC(C)C)c1ccc(/C=C/c2ccnc3ccccc23)cc1`, the Potency is 23.1 µM (active).
Turning to `CCN(CC)C(=O)Cn1c(C)c(/C=C/c2cc[n+](C)cc2)c2ccccc21`, the Potency is 12.5 µM (active).
As to `COc1ccc(-c2cc(NC=O)c3ncc(-c4cccc(C(F)(F)F)c4)n3c2)cc1OC`, the “activity, negative = fluorescence increase” value was -4.35%.
Turning to `Cc1cc(/C=C/c2ccnc3ccccc23)ccc1N`, the Potency is 18.4 µM (active).
Turning to `N#C/C(=C/c1ccc(-c2ccc([N+](=O)[O-])cc2)o1)C(=O)Nc1nc(-c2cccs2)cs1`, the “activity, negative = fluorescence increase” value is -19.8% [at 46.1 µM].
Regarding `Cc1cccc2cc(C#N)c(SCC(=O)N3CC(=O)Nc4ccccc43)nc12`, the Potency is 17.7 µM (active).
Regarding `CN(C)c1ccc(/C=C/C=C/c2ccnc3ccccc23)cc1`, the Potency was 5.8 µM (active).
In the case of `COc1cc(/C=C(/C#N)c2nc3ccccc3[nH]2)ccc1OC(=O)c1ccco1`, the Potency is 3.53 µM (active).
`COc1ccc(NC(=O)c2sc3nc(-c4ccc(OC)cc4)cc(C(F)(F)F)c3c2N)cc1`: the Potency is 0.731 µM (active).
On the same count and under the same terms, for `COc1ccc(OC)c(/C=C/c2nc3ccccc3[nH]c2=O)c1` the value was 18.4 µM (active).
Regarding `Cc1ccc(-c2nc(SCCOc3ccccc3C)n3[nH]c(=O)cc3n2)cc1`, the “activity, negative = fluorescence increase” value was 6.77% [at 46.1 µM].
Regarding `O=C(O)c1ccc(N/N=C/C(Br)=C/c2ccccc2)cc1`, the “activity, negative = fluorescence increase” value is -6.93%.
Regarding `Cc1ccc(/C(C#N)=C\c2ccc(N3CCOCC3)o2)cc1`, the Potency is 19.8 µM (active).
With `O=C(COC(=O)C12CC3CC(CC(Cl)(C3)C1)C2)N1CCCCC1`, the “activity, negative = fluorescence increase” value was -0.277% [at 46.1 µM].
In the case of `COc1cc(C(=O)NCCOc2cc(C)cc(C)c2)cc(OC)c1OC`, the “activity, negative = fluorescence increase” value is -7.09%.
The same measure, in the same setting: next, `NC(=O)c1c(Nc2nc3c(F)cccc3s2)sc2c1CCCC2`: -22.3%; `CCOC(=O)c1cc(-c2ccccc2C)n(CC2CC(c3ccc(OC)cc3)=NO2)n1` (stereo not given): -4.85%.
Consider `N#Cc1c(C(F)(F)F)cc(-c2cccs2)nc1SCC(=O)Nc1cccc(Cl)c1`, for which the “activity, negative = fluorescence increase” value was -1.81% [at 46.1 µM].
Take `CCOc1ccccc1Oc1nc(C)nc2c1oc1ccccc12`: the “activity, negative = fluorescence increase” value is -1.4% [at 46.1 µM].
As to `COc1cc(C2Oc3ccccc3C=C2[N+](=O)[O-])cc(OC)c1OC` (stereo not given), the “activity, negative = fluorescence increase” value is 0.838%.
In the case of `COCCCNC(=S)N/N=C/c1ccc(OC)cc1`, the “activity, negative = fluorescence increase” value is 10.1% [at 46.1 µM].
Take `O=C(NN=Cc1c(O)ccc2ccccc12)c1ccc2c(c1)OCO2`: the “activity, negative = fluorescence increase” value is -26.3% [at 46.1 µM].

Source of the values: PubChem BioAssay AID651812 (National Center for Advancing Translational Sciences (NCATS), 2012).
